# In publication PMC11062922 (Nature Chemical Biology, 2023):
# Where two headings read alike, the source gives them in different places.
# Legend:
# Parameters in all cases: species or system human, MV4-11 + K-562 + COLO205 + SK-N-BE2 + OVCAR-8
# PRKCA = conditions: read-out: apparent Kd, n = 1
# PRKCQ = conditions: read-out: apparent Kd, compound concentrations: 100 nM and 1000 nM (sheet 'Samples'), n = 1
# FECH = conditions: read-out: apparent Kd, n = 1
# MST1R = conditions: read-out: apparent Kd, n = 1
# AXL = conditions: read-out: apparent Kd, n = 1
# RAB5C = conditions: read-out: apparent Kd; compound concentrations:100 nM and 1000 nM (sheet 'Samples'); n = 1
# SPR = conditions: read-out: apparent Kd, compound concentrations: 100 nM and 1000 nM (sheet 'Samples'), n = 1
# STK16 = conditions: read-out: apparent Kd, compound concentrations: 100 nM and 1000 nM (sheet 'Samples'), n = 1
# EIF2AK1 = conditions: read-out: apparent Kd, n = 1
# MAP4K3 = conditions: read-out: apparent Kd, n = 1
# TAOK3 = conditions: read-out: apparent Kd, compound concentrations: 100 nM and 1000 nM (sheet 'Samples'), n = 1
# TP53RK = conditions: read-out: apparent Kd, n = 1
# CHEK1 = conditions: read-out: apparent Kd, n = 1
# FGFR1 = conditions: read-out: apparent Kd, n = 1
# GRK6 = conditions: read-out: apparent Kd, n = 1
# JAK1 = conditions: read-out: apparent Kd, n = 1
# NUAK2 = conditions: read-out: apparent Kd, compound concentrations: 100 nM and 1000 nM (sheet 'Samples'), n = 1
# PAK6 = conditions: read-out: apparent Kd, n = 1
# ATR = conditions: read-out: apparent Kd, n = 1
# MCM5 = conditions: read-out: apparent Kd; compound concentrations:100 nM and 1000 nM (sheet 'Samples'); n = 1
# [1] = compound concentrations:100 nM and 1000 nM (sheet 'Samples')
smiles,measurement,setting,value
Cn1cc(C2=C(c3cn(CCCO)c4ccccc34)C(=O)NC2=O)c2ccccc21 [RO0317377-000],potency estimated from few doses,"PRKCA; compound concentrations: 100 nM and 1000 nM (sheet 'Samples'), CATDS: 0.117489729482602",1240 nM
same,potency estimated from few doses,PRKCQ; CATDS: 9.7872401763747702E-2,2020 nM
COc1cc(Nc2ccnc3cc(-c4ccncc4)ccc23)cc(OC)c1OC.Cl [GW494610A],potency estimated from few doses,"FECH; compound concentrations: 100 nM and 1000 nM (sheet 'Samples'), CATDS: 2.4367792327904599E-2",1070 nM
same,potency estimated from few doses,"MST1R; compound concentrations: 100 nM and 1000 nM (sheet 'Samples'), CATDS: 2.33652063903033E-2",1280 nM
CCn1cc(-c2ccnc3[nH]c(-c4cccc(CN(C)C)c4)cc23)c(-c2ccc(NC(=O)N(C)C)cc2)n1 [GSK1070916],potency estimated from few doses,AXL; [1],891 nM
same,potency estimated from few doses,RAB5C,1430 nM
Cc1ccc(O)cc1Nc1ccnc2cc(-c3ccccn3)ccc12.Cl [GW440139A],potency estimated from few doses,SPR; CATDS: 2.8512814896169001E-2,683 nM
O=C1N=C(NCCc2ccccn2)S/C1=C\c1ccc2ncccc2c1 [RO4508346-000],potency estimated from few doses,STK16; CATDS: 6.4775104376565806E-2,2150 nM
CC(C)c1nc(-c2cccc(NS(=O)(=O)c3ccccc3)c2)c(-c2ccnc(Nc3ccc4c(c3)CN(C)CC4)n2)s1 [GSK1649598A],potency estimated from few doses,"EIF2AK1; compound concentrations: 100 nM and 1000 nM (sheet 'Samples'), CATDS: 1.2049138134939999E-2",2290 nM
same,potency estimated from few doses,"MAP4K3; compound concentrations: 100 nM and 1000 nM (sheet 'Samples'), CATDS: 1.29423166532144E-2",1570 nM
same,potency estimated from few doses,TAOK3; CATDS: 1.6812822211495999E-2,600 nM
CCc1nc(-c2cccc(N(C)S(=O)(=O)c3ccccc3)c2)c(-c2ccnc(Nc3ccc(N4CCN(C(C)=O)CC4)nc3)n2)s1 [GSK1645895A],potency estimated from few doses,"TP53RK; compound concentrations: 100 nM and 1000 nM (sheet 'Samples'), CATDS: 0.13765543946778",1940 nM
O=C1N=C(NCc2cccs2)SC1Cc1ccc2ncccc2c1 (stereo not drawn) [RO4629078-000],potency estimated from few doses,"AXL; compound concentrations: 100 nM and 1000 nM (sheet 'Samples'), CATDS: 8.9637378169906395E-3",899 nM
same,potency estimated from few doses,"CHEK1; compound concentrations: 100 nM and 1000 nM (sheet 'Samples'), CATDS: 9.1517924527920996E-3",847 nM
same,potency estimated from few doses,"FGFR1; compound concentrations: 100 nM and 1000 nM (sheet 'Samples'), CATDS: 7.8188916788292304E-3",1400 nM
same,potency estimated from few doses,"GRK6; compound concentrations: 100 nM and 1000 nM (sheet 'Samples'), CATDS: 8.7219841617169405E-3",974 nM
same,potency estimated from few doses,"JAK1; compound concentrations: 100 nM and 1000 nM (sheet 'Samples'), CATDS: 8.4918440228529003E-3",1060 nM
same,potency estimated from few doses,NUAK2; CATDS: 9.28769092053984E-3,813 nM
same,potency estimated from few doses,"PAK6; compound concentrations: 100 nM and 1000 nM (sheet 'Samples'), CATDS: 5.6767334452466102E-2",43.4 nM
same,potency estimated from few doses,PRKCQ; CATDS: 4.8799216922885302E-2,52.1 nM
Cc1cccc(-c2cc(-c3c[nH]nc3-c3ccccn3)ccn2)c1 [GW679395X],potency estimated from few doses,ATR; [1],784 nM
same,potency estimated from few doses,MCM5,2220 nM
O=C1N=C(NCCc2cccc(Cl)c2)S/C1=C\c1ccc2ncccc2c1 [RO4509201-000],potency estimated from few doses,"FECH; compound concentrations: 100 nM and 1000 nM (sheet 'Samples'), CATDS: 5.2952837559238602E-2",2080 nM
COc1ccc(Nc2nccc(N3CCC(NC(=O)Nc4ccc5c(c4)OCO5)C3)n2)cc1 (stereo not drawn) [GSK1379745A],potency estimated from few doses,"CHEK1; compound concentrations: 100 nM and 1000 nM (sheet 'Samples'), CATDS: 3.4900444296342099E-2",2070 nM
CS(=O)(=O)CCNCc1ccc(-c2ccc3ncnc(Nc4ccc(OCc5cccc(F)c5)c(C(F)(F)F)c4)c3c2)o1 [GW576484X],potency estimated from few doses,"MST1R; compound concentrations: 100 nM and 1000 nM (sheet 'Samples'), CATDS: 4.8936571303095901E-2",2070 nM
CN1C(=O)c2ccccc2N(C)c2nc(Nc3cnn(C4CCNCC4)c3)ncc21 [XMD-17-51],potency estimated from few doses,NUAK2; CATDS: 1.40993766530741E-2,1630 nM
same,potency estimated from few doses,STK16; CATDS: 1.46632885257346E-2,1360 nM
same,potency estimated from few doses,TAOK3; CATDS: 4.0612086764621601E-2,78.3 nM
Cc1cccc(Nc2nc(NCCN)ncc2C(N)=O)c1 [GSK1292139B],potency estimated from few doses,"PRKCA; compound concentrations: 100 nM and 1000 nM (sheet 'Samples'), CATDS: 7.8456539991917998E-2",1100 nM
CCN(CC)CCOc1ccc(Nc2ncc3cc(-c4c(Cl)cccc4Cl)c(=O)n(C)c3n2)cc1 [SB-601273],potency estimated from few doses,EIF2AK1; [1],802 nM
same,potency estimated from few doses,FGFR1; [1],388 nM
COc1cc2ncn(-c3cc(OCCCc4ccccc4)c(C(N)=O)s3)c2cc1OC [GSK205189A],potency estimated from few doses,PAK6; [1],1960 nM
Nc1ncc(-c2cn[nH]c2)c2scc(-c3ccc4c(c3)CCN4C(=O)Cc3ccccc3)c12 [GSK2593067A],potency estimated from few doses,"MAP4K3; compound concentrations: 100 nM and 1000 nM (sheet 'Samples'), CATDS: 5.6013670337788E-2",2210 nM
N#Cc1cccc(Nc2nccc(-c3cnn4ncccc34)n2)c1 [GW778894X],potency estimated from few doses,PRKCA; [1],1180 nM
COc1cc2ncn(-c3cc(OCc4cccs4)c(C(N)=O)s3)c2cc1OC [GSK312948A],potency estimated from few doses,RAB5C,1450 nM
CN1CCc2ccc(Nc3nccc(-c4c(-c5cccc(NC(=O)c6c(F)cccc6F)c5)nc5ccccn45)n3)cc2C1.Cl [GSK1010829B],potency estimated from few doses,TAOK3; CATDS: 3.3504953987682898E-2,1490 nM
COc1cc2ncn(-c3cc(OCc4ccncc4)c(C(N)=O)s3)c2cc1OC [GSK336313A],potency estimated from few doses,FECH; [1],2250 nM
CNC(=O)c1ccccc1Nc1nc(Nc2cccc(CS(C)(=O)=O)c2)ncc1C.O=CO [GSK1520489A],potency estimated from few doses,"AXL; compound concentrations: 100 nM and 1000 nM (sheet 'Samples'), CATDS: 1.37984345324301E-2",374 nM
same,potency estimated from few doses,"FGFR1; compound concentrations: 100 nM and 1000 nM (sheet 'Samples'), CATDS: 1.6795329465602301E-2",213 nM
same,potency estimated from few doses,NUAK2; CATDS: 9.7596009365087198E-3,1500 nM
same,potency estimated from few doses,SPR; CATDS: 1.1311991214782401E-2,749 nM
same,potency estimated from few doses,STK16; CATDS: 2.3983880535388601E-2,91.1 nM
Nc1nc(N)c2nc(-c3ccccc3)[nH]c2n1 [SKF-12778],potency estimated from few doses,ATR; [1],520 nM
same,potency estimated from few doses,JAK1; [1],953 nM
same,potency estimated from few doses,MCM5,2160 nM
Cn1cc(-c2ccc3c(c2)CCN3C(=O)Cc2cccc(Cl)c2)c2c(N)ncnc21 [GSK2606590A],potency estimated from few doses,"EIF2AK1; compound concentrations: 100 nM and 1000 nM (sheet 'Samples'), CATDS: 0.41818384912394302",679 nM
CS(=O)(=O)c1ccc(-c2cnc(N)c(C(=O)Nc3ccccc3)n2)cc1 [VE-821],potency estimated from few doses,"ATR; compound concentrations: 100 nM and 1000 nM (sheet 'Samples'), CATDS: 0.19985195991101001",648 nM
Cl.Cn1c(=O)c(Cc2ccc(F)cc2F)cc2cnc(NC3CCOCC3)nc21 [RO3308757-001],potency estimated from few doses,PAK6; [1],1650 nM
CC(=O)c1c(-c2ccncc2)[nH]c(-c2ccncc2)c1C [GW493036X],potency estimated from few doses,RAB5C,1600 nM
COc1cc(/C=N/Nc2ncnc3[nH]ncc23)ccc1O [GW578748X],potency estimated from few doses,CHEK1; [1],592 nM
Cn1cc(-c2cnc(N)c3c(-c4ccc5c(c4)CCN5C(=O)Cc4ccccc4)csc23)cn1 [GSK2593074A],potency estimated from few doses,MAP4K3; [1],1570 nM
same,potency estimated from few doses,MCM5,1530 nM
COc1ccc(Nc2nccc(N3CCC(NC(=O)Nc4cccc(OC)c4)C3)n2)cc1 (stereo not drawn) [GSK1379742A],potency estimated from few doses,"TP53RK; compound concentrations: 100 nM and 1000 nM (sheet 'Samples'), CATDS: 0.10793216189185099",2270 nM
COc1cc(N2CCN(C(C)C)CC2)ccc1Nc1nc(Nc2cccc(F)c2C(=O)O)c2cc[nH]c2n1 [GSK1819799A],potency estimated from few doses,SPR; CATDS: 4.2652137830011101E-2,2000 nM
COc1ccc(C2=C(c3cn(C)c4ccccc34)C(=O)NC2=O)cc1OC [RO3206363-000],potency estimated from few doses,PRKCQ; CATDS: 0.114661548989235,82.8 nM
Cc1ccc(-n2nc(C(C)(C)C)cc2NC(=O)Nc2ccc(OCCN3CCOCC3)cc2)cc1 [BIRB0876BS],potency estimated from few doses,GRK6; [1],2170 nM
NC(=O)c1cccnc1COc1cc(-c2ccc(N3CCOCC3)nc2)cc2ncccc12 [BI01125081],potency estimated from few doses,GRK6; [1],1700 nM
same,potency estimated from few doses,MST1R; [1],1120 nM
Nc1c(C(=O)c2ccccc2)cnn1-c1ccc(F)cc1 [RO1151246-000],potency estimated from few doses,TP53RK; [1],1850 nM
Nc1nccc(-c2c(-c3ccc(F)cc3)ncn2C2CCC(O)CC2)n1 (stereo not drawn) [SB-223133],potency estimated from few doses,"JAK1; compound concentrations: 100 nM and 1000 nM (sheet 'Samples'), CATDS: 2.6628241709745499E-2",1120 nM
